High-throughput results from PubChem.
In the library only some 19% were active in any assay of this set; here they are far more common.
Shiga toxin inh: Shiga toxin inhibition | Vero cells, Shiga toxin protein synthesis inhibition reporter | inhibition, % at 38.7 µM | hit rate 9.2% among 290,000; in the data active means inhibition mostly above about 28%, no sharp cut-off; inactive means mostly below about 43%; further: 0% is about no effect
Pf growth 96h: P. falciparum growth inhibition at 96 hour, primary screen for plastid delayed-death inhibitors; P. falciparum luciferase reporter growth, 96 h; Potency, µM (series often up to 28.7 µM), inactives show top-dose activity change, negative = inhibition, most hits filed as inhibitors; hit rate 6.9% among 320,000; AID 504834; further: potency means the concentration at half of the fitted maximal effect; on the % scale 0 is the no-effect control and ±100 the full control effect
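Plates of compound plus infected erythrocytes (2% hematocrit, 0.05% parasitemia final) incubate 96 hours, 37 C, 5% CO2. Detection reagent added; reduced luminescence from the parasites' luciferase reporter flags inhibition.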
Pf growth 48h: P. falciparum growth inhibition at 48 hours (one generation). P. falciparum luciferase growth in erythrocytes, 48 h. hit rate 5.9% among 310,000. Potency, µM (doses to about 28.7 µM), for inactives: at the highest dose activity change, negative = inhibition, hits mostly inhibitors. AID 504832; further: potency means the concentration at half of the fitted maximal effect; on the % scale 0 is the no-effect control and ±100 the full control effect
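In quantitative HTS format, infected erythrocytes bearing luciferase-reporter parasites were treated for a single generation at 37 C. Luminescence after adding detection reagent served as the growth measure.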
AMA1-RON2 inh: inhibitors of Plasmodium falciparum AMA1-RON2 interaction; AID 720542; AlphaScreen AMA1-biotinylated RON2 peptide binding; hit rate 0.2% among 360,000; Potency, µM (top dose mostly 58.2 µM), inactives show top-dose activity change, negative = inhibition, most hits filed as inhibitors;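 further: potency means the concentration at half of the fitted maximal effect; 0% = vehicle wells and -100% = peptide control; nearly all actives have a fitted effect of over 45% in size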
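AMA1 (3D7) with his tag at 25 nM final met compounds first, then biotinylated RON2 peptide at 25 nM; detection used donor plus acceptor beads, 10 µg/mL apiece, read by AlphaScreen after 30 min at room temperature.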
CHX counter: counter-screen hit for Shiga toxin inhibitors, cycloheximide; max response, %; AID 2314; hit rate 12% among 300,000; cell reporter, cycloheximide protein synthesis inhibition counterscreen; in the data active means max response mostly above about 13%, no sharp cut-off; inactive means mostly below about 14%; further: read at 38.3 µM for the half of the compounds with a filed dose; 0% is about no effect
SARS PLpro yeast: SARS-CoV PLP inhibition in yeast; S. cerevisiae expressing SARS-CoV PLpro, growth rescue; Potency, µM (titrated, usually from 32.9 µM), for the others: at the top dose activity, positive = growth rescue, actives largely listed as activators; hit rate 0.19% among 330,000; AID 485353; calls by dose curve; further: potency means the concentration at half of the fitted maximal effect; 0% is about no effect; nearly all actives have a fitted effect of over 55% in size
Starred values were filed as active, the others as inactive; [ ] = remark or other dose. Unless noted, the call rests on the fitted dose curve; in most records, active means well fitted curve in the direction sought with a large enough effect; inconclusive means small, poorly fitted or top-dose-only effect, or another doubt; inactive means no such curve, though single readings can be large; an effect the other way counts as inactive or inconclusive.

What do the screens show for `COc1ccc(C(=O)CC(=O)C(=O)Nc2ccc([N+](=O)[O-])cc2C)cc1`?
Shiga toxin inh: 2.6; Pf growth 96h: 2.6%; Pf growth 48h: -7.3%[0.00184 µM]; AMA1-RON2 inh: 92.1%; CHX counter: -2.0; SARS PLpro yeast: 2.8%

What do the screens show for `CCOc1ccccc1C(=O)Nc1ccccc1-c1ccccc1`?
Shiga toxin inh: -7.3; Pf growth 96h: 4.15µM*; Pf growth 48h: 13.3%; AMA1-RON2 inh: 14.8%; CHX counter: -3.9; SARS PLpro yeast: -29.3%

What do the screens show for `COc1ccc(S(=O)(=O)N2CCC(NC(=O)C3CCCCC3)CC2)cc1`?
Shiga toxin inh: 5.4; Pf growth 96h: 19.1%; Pf growth 48h: 15.9%; AMA1-RON2 inh: -1.9%; CHX counter: 1.0; SARS PLpro yeast: -2.0%

Results for Cc1c(N=Cc2c(O)n(CCc3ccc(F)cc3)c(=O)[nH]c2=O)c(=O)n(-c2ccccc2)n1C ?
Shiga toxin inh: -9.0; Pf growth 96h: 10.4µM*; Pf growth 48h: -8.5%; AMA1-RON2 inh: 3.1%; CHX counter: -1.5; SARS PLpro yeast: -5.8%

How did COc1cc(/C=C2\SC(=S)N(NC(=O)c3cccc(O)c3)C2=O)ccc1O do in these assays?
Shiga toxin inh: 23.8; Pf growth 96h: 22.0%; Pf growth 48h: 29.2%; AMA1-RON2 inh: -25.0%; CHX counter: 4.7; SARS PLpro yeast: -1.7%

Results for CCOc1ccc(NS(=O)(=O)c2ccc3c(c2)CCN3C(=O)CCC(=O)O)cc1 ?
Shiga toxin inh: -10.5; Pf growth 96h: inconclusive; Pf growth 48h: 9.3%; AMA1-RON2 inh: -4.0%; CHX counter: 0.5; SARS PLpro yeast: -0.6%

How did CCC(=O)N(Cc1ccc(S(N)(=O)=O)cc1)C1CC(=O)N(c2ccccc2)C1=O (stereo not drawn) do in these assays?
Shiga toxin inh: 28.1; Pf growth 96h: inconclusive; Pf growth 48h: -6.7%; AMA1-RON2 inh: -0.6%; CHX counter: 6.6; SARS PLpro yeast: 5.7%

Results for COC(=O)c1ccccc1NC(=O)CSc1nc2ccsc2c(=O)n1CCCCC(=O)O ?
AMA1-RON2 inh: 1.1%

What do the screens show for `Clc1ccccc1-c1nn2c(-c3ccncc3)nnc2s1`?
Shiga toxin inh: -6.8; Pf growth 96h: inconclusive; Pf growth 48h: 10.4µM*; AMA1-RON2 inh: -5.6%; CHX counter: 6.3; SARS PLpro yeast: 0.9%

What do the screens show for `CCOc1ccc(/C=C/C(=O)Nc2ccc3[nH]c(=O)[nH]c3c2)cc1`?
Shiga toxin inh: -3.9; Pf growth 96h: 71.4%; Pf growth 48h: 16.9%; AMA1-RON2 inh: -10.3%; CHX counter: -1.3; SARS PLpro yeast: 32.1%

What do the screens show for `CCCCNC(=O)c1nc(C2CCN(S(=O)(=O)c3cccc(C(F)(F)F)c3)CC2)oc1-c1cccc(C(F)(F)F)c1`?
AMA1-RON2 inh: 17.8%

What do the screens show for `CC1(C)C2CCC1(C)C(OC(=O)c1ccccc1C(=O)O)C2` (stereo not drawn)?
Shiga toxin inh: 28.8; Pf growth 96h: -2.5%; Pf growth 48h: inconclusive; AMA1-RON2 inh: 13.5%; CHX counter: -1.9; SARS PLpro yeast: 0.5%

Results for CC(C)=NOC(=O)c1c(C)noc1-c1snnc1C ?
Shiga toxin inh: -12.1; Pf growth 96h: 1.85µM*; Pf growth 48h: 1.65µM*; AMA1-RON2 inh: 8.7%; CHX counter: -1.8; SARS PLpro yeast: -0.7%

How did CN(Cc1ccccc1)Cc1nc2c([nH]1)c(=O)[nH]c(=O)n2C do in these assays?
Shiga toxin inh: 9.3; Pf growth 96h: 10.4µM*; Pf growth 48h: 22.2%; AMA1-RON2 inh: 81.5%; CHX counter: -1.1; SARS PLpro yeast: 0.8%

Results for CCOC(CNc1ncnc2sc(-c3ccccc3)cc12)OCC ?
Shiga toxin inh: 24.6; Pf growth 96h: inconclusive; Pf growth 48h: inconclusive; AMA1-RON2 inh: 9.2%; CHX counter: 11.6*; SARS PLpro yeast: 0.3%

What do the screens show for `Cc1c(C(=O)N2CCOCC2)sc2ncnc(N3CCc4ccccc4C3)c12`?
Shiga toxin inh: -5.3; Pf growth 96h: 59.1%; Pf growth 48h: -21.0%; AMA1-RON2 inh: 3.0%; CHX counter: 1.9; SARS PLpro yeast: 3.4%

How did CCC(C)c1ccc2oc(-c3ccc(NC(=O)Cn4cnc5c(=O)n(C)c(=O)n(C)c54)cc3)nc2c1 (stereo not drawn) do in these assays?
Shiga toxin inh: 154.4*; Pf growth 96h: inconclusive; Pf growth 48h: 56.5%; AMA1-RON2 inh: -12.2%; CHX counter: 57.6*; SARS PLpro yeast: -11.7%

Results for O=C(CN1C(=O)c2ccccc2S1(=O)=O)NCCSCc1c(F)cccc1Cl ?
Shiga toxin inh: -17.7; Pf growth 96h: 29.0%; Pf growth 48h: 10.9%; AMA1-RON2 inh: -7.3%; CHX counter: -1.0; SARS PLpro yeast: -6.2%

What do the screens show for `FC(F)(F)c1cccc(Cn2c3[n+](c4ccc(C(F)(F)F)cc42)CCCCC3)c1`?
Shiga toxin inh: 27.3; Pf growth 96h: inconclusive; Pf growth 48h: 4.15µM*; AMA1-RON2 inh: 5.3%; CHX counter: -2.8; SARS PLpro yeast: 1.4%

What do the screens show for `CCCS(=O)(=O)NC(=O)C1(C)CCCN(C(=O)c2ccccc2F)C1` (stereo not drawn)?
AMA1-RON2 inh: 5.0%

Results for OC[C@H]1O[C@@H](O[C@@H]2[C@@H](CO)O[C@@](O)(CO)[C@H]2O)[C@H](O)[C@@H](O)[C@H]1O ?
Pf growth 96h: 18.8%; Pf growth 48h: 14.5%; AMA1-RON2 inh: 0.4%

Results for O=C(Nc1cccc(F)c1)Nc1cccc(Cl)c1 ?
Pf growth 96h: inconclusive; Pf growth 48h: inconclusive; AMA1-RON2 inh: 13.3%; CHX counter: 27.6*; SARS PLpro yeast: -21.1%

What do the screens show for `COc1ccc2nc(/N=C/c3c(C)[nH]n(-c4ccc(C)cc4)c3=O)sc2c1`?
Shiga toxin inh: 13.9; Pf growth 96h: inconclusive; Pf growth 48h: 34.2%; AMA1-RON2 inh: 1.3%; CHX counter: 17.4*; SARS PLpro yeast: -78.9%

What do the screens show for `CC(=O)Oc1ccc(C(=O)Nc2ccc(S(=O)(=O)N3CCOCC3)cc2)cc1`?
Shiga toxin inh: -7.1; Pf growth 96h: 4.7%; Pf growth 48h: inconclusive; AMA1-RON2 inh: -8.0%; CHX counter: -0.8; SARS PLpro yeast: -4.7%

How did O=C(NC(=S)Nc1ccccc1Cl)c1csnn1 do in these assays?
Shiga toxin inh: 42.5*; Pf growth 96h: 57.4%; Pf growth 48h: 48.2%; AMA1-RON2 inh: 10.0%; CHX counter: 37.7*; SARS PLpro yeast: -9.3%

What do the screens show for `CC(C)Cc1cc(C(=O)Nc2ccc3c(c2)OCO3)no1`?
Shiga toxin inh: 71.6*; Pf growth 96h: 30.2%; Pf growth 48h: 199.7%; AMA1-RON2 inh: -5.9%; CHX counter: 36.0*; SARS PLpro yeast: -2.7%

Results for COC(=O)c1c(NC(=O)c2ccco2)sc2c1CCC2 ?
Shiga toxin inh: 12.1; Pf growth 48h: 18.3%; AMA1-RON2 inh: 9.6%; CHX counter: 3.1; SARS PLpro yeast: -7.3%

Results for C=CC[C@]12CCc3sccc3C1N(c1ccc(C(=O)OCC)cc1)C2=O (stereo partly drawn) ?
Pf growth 96h: inconclusive; Pf growth 48h: 10.4µM*; AMA1-RON2 inh: -0.1%; SARS PLpro yeast: 0.0%
